TRPV1 agonist: HTS Assay for Compounds that Act as Agonists of the Vanilloid Receptor 1; TRPV1-expressing cells, Fluo-8 calcium influx, agonist mode; activation, % at 8.33 µM; hit rate 0.19% among 320,000; AID 540275, 2011; in the data active = activation above about 80%; inconclusive = between about 30% and that limit
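TRPV1-expressing cells were cultured overnight at 35.5C and loaded with Fluo-8 calcium dye for 40 to 90 min at room temperature. After a 10 s baseline, compound was added and calcium influx was read kinetically for 3 min (ex 480/em 520 nm).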
MBNL1-CUG inh: qHTS Assay for Inhibitors of MBNL1-poly(CUG) RNA binding | Muscleblind-like protein 1 (Homo sapiens), Q9NR56 | TR-FRET MBNL1-His/biotin-(CUG)12 binding, 665/545 ratio | Potency, µM (highest dose often 57.5 µM), hits mostly inhibitors | hit rate 0.036% among 280,000; active = well fitted inhibition curve with a large enough effect in the signal ratio, with a control signal flat, not every such curve was filed as active; inconclusive = small, poorly fitted or top-dose-only effect, or effect the other way, or a change in a side signal; inactive = no such curve, though single readings can be large or run the other way; the % refers to the signal ratio
Target sequence (Q9NR56 whole entry, looked up): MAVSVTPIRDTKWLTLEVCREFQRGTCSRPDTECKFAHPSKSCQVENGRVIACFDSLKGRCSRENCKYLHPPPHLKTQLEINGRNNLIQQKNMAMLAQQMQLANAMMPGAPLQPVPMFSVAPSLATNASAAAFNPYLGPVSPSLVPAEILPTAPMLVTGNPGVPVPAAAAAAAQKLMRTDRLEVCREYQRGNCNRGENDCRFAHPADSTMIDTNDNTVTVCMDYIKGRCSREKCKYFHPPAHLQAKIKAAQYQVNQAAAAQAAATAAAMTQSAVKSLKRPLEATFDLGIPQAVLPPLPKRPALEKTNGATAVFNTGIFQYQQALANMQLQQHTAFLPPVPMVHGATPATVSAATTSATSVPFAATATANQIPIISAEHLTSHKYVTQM
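Compound titration spanned 92 nM–58 uM against the MBNL1-His/biotin-(CUG)12 complex. After 60 min at room temperature with 5 nM streptavidin-XL665 and 0.055 ng/ul terbium anti-His, ratiometric 665/545 nm emission (Ex 340 nm) normalized to controls.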
KCNH2 3.1 block: qHTS for Inhibitors of KCHN2 3.1: Mutant qHTS | Potassium voltage-gated channel subfamily H member 2, brain isoform KCNH2 3.1 (human) | U2OS KCNH2 3.1, thallium flux FluxOr; active compounds read low | activity change, % (tested at about 1.8 µM) | hit rate 0.95% among 340,000 | AID 720553, 2013;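 active = maximum activity change below -70%; inconclusive = maximum activity change from -70% to -50%; inactive = maximum activity change above -50%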;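 note: thallium influx rate constant from kinetic fluorescence after stimulation buffer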
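We transduce U2OS cells with the mutant 3.1 virus, culture them overnight, load FluxOr with Red40 quencher for 45 min, then add stimulation buffer and read kinetically for 2 min to derive a normalized rate constant.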
TRPV1 PAM: HTS Assay for Compounds that Act as Potentiators of the Vanilloid Receptor 1. Transient receptor potential cation channel subfamily V member 1 (Homo sapiens), Q8NER1. TRPV1-expressing cells, Fluo-8 calcium influx, capsaicin EC20 potentiation. potentiation, % at 8.33 µM. hit rate 0.02% among 320,000; in the data active = potentiation above about 80%; inconclusive = between about 30% and that limit
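TRPV1-expressing cells were cultured overnight at 35.5C and loaded with Fluo-8 calcium dye for 40 to 90 min at room temperature. After a 10 s baseline, compound was added and calcium influx was read kinetically for 3 min (ex 480/em 520 nm).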
hERG WT inh: qHTS for Inhibitors of KCHN2 3.1: Wildtype qHTS. Voltage-gated inwardly rectifying potassium channel KCNH2 (Homo sapiens), Q12809. U2OS, BacMam KCNH2, thallium flux FluxOr; active compounds read low. activity change, % at 1.84 µM. hit rate 0.37% among 340,000. AID 720551, 2013;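 active = maximum activity change below -70%; inconclusive = maximum activity change between -70% and -50%; inactive = maximum activity change above -50%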
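U2OS cells transduced with wild-type KCNH2 virus are loaded with FluxOr dye for 45 min, and thallium flux is measured in kinetic reads before and after stimulation buffer. Rate constants are normalized to DMSO controls.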
Each line names hits and unclear results; the compound was inactive in the other large screens. Compounds with a hit are over-represented: about 1.3% of the library has one in this group of screens.

CC(C(=O)Nc1ccc([N+](=O)[O-])cc1)N1CCN(C/C=C/c2ccccc2)CC1 (configuration not stated)	MBNL1-CUG inh inconclusive, hERG WT inh -194
CC(CCN1CCC(n2nccc2NC(=O)c2ccccc2Cl)CC1)c1ccccc1 (configuration not stated)	KCNH2 3.1 block -99, hERG WT inh inconclusive
CCOC(=O)NC(=O)CSc1nc2ccc(C)cc2[nH]1	KCNH2 3.1 block -116
CCN(CC)CC(O)CN(c1ccccc1)S(=O)(=O)c1ccc2ccccc2c1 (configuration not stated)	KCNH2 3.1 block -106, TRPV1 PAM inconclusive, hERG WT inh -89
Cc1ccc(CNC(=O)[C@H](C)[C@H]2C[C@]2(C)[C@H](NC(=O)OCc2ccccc2)c2ccccc2)o1	none
COc1cc(NC(=O)c2ccc(F)cc2)ccc1NC(=O)c1cc2ccccc2o1	MBNL1-CUG inh inconclusive
CCN(CC)CCN(Cc1cc2cc(C)ccc2[nH]c1=O)C(=O)Nc1ccccc1OC	TRPV1 PAM 88
Cc1ccc(NC(=O)COC(=O)CNC(=O)c2ccc(Br)cc2)c(C)c1	MBNL1-CUG inh inconclusive
Cc1cccc(-c2cc3nc4c(c(N5CCOCC5)n3n2)CCCC4)c1	none
CCOC(=O)/C(C#N)=C\c1cc(C)n(-c2ccccc2)c1C	TRPV1 agonist inconclusive
Cc1sc2ncnc(N3CCN(CCOc4ccc(Cl)cc4)CC3)c2c1C	KCNH2 3.1 block -79.0
CCOc1ccc(/C=N/NC(=O)c2csc(C)c2C)c(OCC)c1	KCNH2 3.1 block -80.8
Cc1nn(-c2ccccc2)nc1CNC(=O)C1CCC1	none
Cc1ccc(NC(=O)CCN2CCN(C/C=C/c3ccccc3)CC2)cc1C	KCNH2 3.1 block -96
CCn1c(-c2nn(-c3ccccc3)ccc2=O)n[nH]c1=S	hERG WT inh active
NC(=O)CN1CCN(S(=O)(=O)c2ccc(Br)cc2)CC1	KCNH2 3.1 block -192
CCCCC(=O)NC1(C(F)(F)F)NC(=O)N(Cc2ccccc2)C1=O (configuration not stated)	none
COCCNC(=O)c1cccc(OC2CCN(Cc3ccc(OC(F)F)cc3)CC2)c1	KCNH2 3.1 block -80
CC(=O)c1ccc(NC(=O)C(C)N2CCN(C/C=C/c3ccccc3)CC2)cc1 (configuration not stated)	KCNH2 3.1 block inconclusive
C[C@H]1CN([C@@H](C)CO)C(=O)c2cc(Br)cnc2O[C@H]1CN(C)C(=O)c1ccc2c(c1)OCO2	none (no result: TRPV1 agonist, MBNL1-CUG inh, TRPV1 PAM)
COc1ccc(CC(=O)N(C)Cc2ccc(Cl)cc2)cc1S(=O)(=O)N1CCOCC1	none (no result: MBNL1-CUG inh)
O=C(NCc1ccccc1)C(c1ccncc1)N(C(=O)c1csnn1)c1cccc(F)c1 (configuration not stated)	none
CC(C)C[C@@H](CN1CCCC1CN1C(=S)NC[C@@H]1Cc1ccc(O)cc1)N1C[C@H](Cc2ccc(O)cc2)N(CCc2ccccc2)C1=S (some centres not stated)	KCNH2 3.1 block -79, hERG WT inh -121 (no result: TRPV1 agonist, MBNL1-CUG inh, TRPV1 PAM)
C=CCOc1ccc(C=CC(=O)c2c(O)c(OC)c(OC)c(OC)c2OC)cc1	none (no result: TRPV1 agonist, MBNL1-CUG inh, TRPV1 PAM)
COc1ccc(Nc2nc(NCc3ccco3)nc(N3CCOCC3)n2)cc1	TRPV1 agonist 86
COc1ccc(-c2nnc(SCC(=O)Nc3ccc4c(c3)OCCO4)n2N)cc1OC	none
CN(C)c1oc(/C=C/c2cccs2)nc1S(=O)(=O)c1ccccc1	none
CN(Cc1ccccc1)S(=O)(=O)c1cccc2cccnc12	hERG WT inh -76
COC(=O)c1sccc1NC(=O)Nc1ccc(C(C)=O)cc1	TRPV1 agonist inconclusive, KCNH2 3.1 block -79.4
COC(=O)[C@@H](Cc1ccccc1)NC(=O)Cn1cnc2c(SC)nc(N)nc21	none (no result: TRPV1 agonist, MBNL1-CUG inh, TRPV1 PAM)
Cc1ccc2nc(SCC(=O)Nc3ccc(F)cc3F)nc(=O)n2c1	none (no result: MBNL1-CUG inh)
N#C/C(=C/c1ccc2c(c1)OCO2)C(=O)NCCc1c[nH]c2ccccc12	KCNH2 3.1 block -74
Cc1ccc(NC(=O)CSc2nc3ccccc3c(=O)n2Cc2cccs2)cc1	KCNH2 3.1 block -73
Cc1ccc(-n2cccn2)c(CN2CCCC(CNC(=O)c3ccc(F)cc3)C2)c1 (configuration not stated)	none
COc1ccc(CN(C(=O)c2ccc(C)cc2)C2CCS(=O)(=O)C2)cc1 (configuration not stated)	none
COc1ccc(C)cc1NC(=O)CCN1CCCC1	TRPV1 PAM inconclusive
COCCN(C(=O)Nc1ccc(OC)cc1)c1nc2ccccc2s1	none
COc1ccccc1N1C(=NC(=O)COc2ccccc2)SC2CS(=O)(=O)CC21 (configuration not stated)	none
O=C(Nc1ccnn1C1CCN(CCCC2CCCC2)CC1)c1ccccc1Cl	KCNH2 3.1 block -106, hERG WT inh -93
Cc1csc(=O)n1CC(=O)OCc1nnc(-c2ccccc2)o1	none (no result: MBNL1-CUG inh)
O=C(COC(=O)c1ccc(Cl)nc1)c1ccc2c(c1)OCCO2	hERG WT inh -107
COc1ccc(C(=O)C2CCCN(C(=O)COc3ccc(C(C)=O)cc3)C2)cc1F (configuration not stated)	none
O=C(CSc1nc(O)c(C2CCCCC2)c(=O)[nH]1)NCC1CCCO1 (configuration not stated)	TRPV1 PAM inconclusive
CCOc1cccc2cc(C(=O)Nc3cc(C)on3)c(=O)oc12	MBNL1-CUG inh inconclusive, KCNH2 3.1 block -77
O=[N+]([O-])c1ccc(CN2CC(N3CCN(CCO)CC3)CS2(=O)=O)cc1 (configuration not stated)	none (no result: TRPV1 agonist, MBNL1-CUG inh, TRPV1 PAM)
COc1ccc(Cn2nnnc2C(c2cccs2)N2CCN(c3ccc([N+](=O)[O-])cc3)CC2)cc1 (configuration not stated)	KCNH2 3.1 block -99, hERG WT inh inconclusive
CN(CC1CCCN(CCc2ccc(Cl)cc2)C1)C(=O)C(=O)c1ccco1 (configuration not stated)	KCNH2 3.1 block -89
Oc1ccc(Nc2nc(-c3ccccc3O)nc3ccccc23)cc1	KCNH2 3.1 block -118
CCOc1ccc(S(=O)(=O)Nc2ccccc2C(=O)N2CCOCC2)cc1	none
CCCOC(=O)c1ccc(NC(=O)c2ccccc2[N+](=O)[O-])cc1	MBNL1-CUG inh inconclusive
CCOC(=O)[C@@H]1[C@H]2COc3cc(OC)ccc3[C@@H]2N2C(=O)N(c3ccccc3)C(=O)[C@@]12C	none (no result: TRPV1 agonist, MBNL1-CUG inh, TRPV1 PAM)
CC(C)Oc1ccc(NC(=O)Oc2ccccc2)cc1	KCNH2 3.1 block -207
O=C(NN=C1CCCC1)c1cc(-c2ccccc2)n[nH]1	none (no result: MBNL1-CUG inh)
C[C@@H]1CN([C@H](C)CO)C(=O)CCCn2cc(nn2)CO[C@H]1CN(C)C(=O)Nc1cccc(Oc2ccccn2)c1	none (no result: TRPV1 agonist, MBNL1-CUG inh, TRPV1 PAM)
COc1cc(C(=O)N(CCc2ccccc2)C2=CC3CCC(C2)N3C)cc(OC)c1OC (configuration not stated)	none
C[C@@]12C(=O)Nc3ccc(Cl)cc3C(=O)N1[C@H]1c3cc(Cl)ccc3OC[C@@H]1[C@@H]2c1ccccc1	none (no result: TRPV1 agonist, MBNL1-CUG inh, TRPV1 PAM)
CSc1ccc(CN2CCN(Cc3ccc([N+](=O)[O-])cc3)CC2)cc1	MBNL1-CUG inh inconclusive, KCNH2 3.1 block -110, hERG WT inh -112

Compound activity deposited in PubChem BioAssay by National Center for Advancing Translational Sciences (NCATS).
